Only some compounds are listed: those with a hit (about 8% of all), similar ones and a draw of the others.
LASV entry inh = Lassa virus entry inhibition | Lassa virus pseudotyped entry inhibition, cell-based qHTS | Potency, µM (highest dose often 49.2 µM), most hits filed as inhibitors | actives 4.1% (n = 18,000) | AID 720533
MARV entry inh = Marburg virus entry inhibition; Marburg virus pseudotype entry/binding inhibition, cell-based; Potency, µM (top dose mostly 49.2 µM), most hits filed as inhibitors; actives 6.5% (n = 18,000); AID 720532
Of the large screens only hits and unclear results are named; the others gave an inactive call; ! = a repeat was not active. Calls follow the shape of the full dose curve; tested in HEK293 cells.

C[N+](C)(C)CCOC(=O)C(O)(c1ccccc1)c1ccccc1	none
O=C(O)c1ccc(CCN2CCN(CC=Cc3ccc(Cl)cc3)CC2)cc1	none
COc1ccc(CN(C2CCCC2)S(=O)(=O)c2ccccc2Br)cc1	MARV entry inh inconclusive
O=C1c2ccccc2C(=O)c2c(O)ccc(O)c21	none
O=C1Nc2ccccc2C1=C1CCc2cc(O)ccc21	none (no result: LASV entry inh)
Cc1cc(O)cc(C)c1C=Cc1cncc(-c2nn[nH]n2)c1	none
COC(=O)[C@@H]1CC[C@H](C)[C@@H](c2ccc(C)cc2)N1C(=O)c1ccc(C=NOC[C@H]2O[C@H](c3ccccc3)C=C[C@H]2Oc2ccc(OC)cc2)cc1	none
COC(=O)N1CCN(C(=O)Cc2ccc(Cl)c(Cl)c2)C(CN2CCCC2)C1 (stereo unspecified)	MARV entry inh inconclusive
Cc1ccc(/C=C2/CNC/C(=C\c3ccc(C)cc3)C2=O)cc1	LASV entry inh 11µM, MARV entry inh 3.5µM
COC(=O)C1=C(C(=O)OC)[C@@H]2Nc3ccccc3[C@@]23C[C@@H](C(=O)OC)N(C(=O)NC2CCCC2)C3=N1	none
CN1CCC(=C2c3ccccc3C=Cc3ccccc32)CC1	LASV entry inh 28µM, MARV entry inh 8.9µM
CCCCCCCCCCCC[N+](C)(C)Cc1ccccc1	LASV entry inh 14µM, MARV entry inh 20µM
COc1ccc(/C=C/C(=O)c2ccc(O)cc2O)cc1	none
CC(NC(C)(C)C)C(=O)c1cccc(Cl)c1 (stereo unspecified)	MARV entry inh 3.5µM!
N[C@@H](Cc1ccc(O)cc1)C(=O)O	none
CC(=O)OC[C@H]1O[C@H](C#Cc2ccccc2Cl)C=C[C@H]1OC(C)=O	none
COc1cc2c(cc1OC)[C@@H]1O[C@](CCCCN3C(=O)c4ccccc4C3=O)(C2)OC2=C1C(=O)OC1(CCCCC1)C2	none
CCN(CC)CCCCNc1ncc2cc(-c3cc(OC)cc(OC)c3)c(NC(=O)NC(C)(C)C)nc2n1	LASV entry inh 13µM, MARV entry inh 1.1µM
COc1ccc(-c2nc3cc(C)ccc3cc2CN(C(=O)c2ccco2)C2CC2)cc1OC	none
FC(F)(F)CNc1nccc(-c2cnn3ncccc23)n1	none (no result: LASV entry inh)
Cc1ccc2c(Cl)cc(Cl)c(O)c2n1	LASV entry inh inconclusive, MARV entry inh 6.3µM!

High-throughput results as filed in PubChem.
